Active and inactive are the calls of the source.
What was measured:
[1] = binders of probe aFSTL3 on microarray, primary screen, stem cell growth factor project, biochemical, small-molecule microarray, fluorescence 635/667 (AID 1064); settings: higher = more signal;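 note: measures binding of the biotinylated anti-FSTL3 antibody to printed compounds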
[2] = binders from COS7 lysate, DM2A8 probe, primary screen, torsin A project, cell lysate, small-molecule microarray, fluorescence 635/667 (AID 1065); settings: higher = more signal, COS7 lysate expressing mutant human TOR1A
[3] = binders of probe aFGF2 on microarray, primary screen, stem cell growth factor project, biochemical, small-molecule microarray, fluorescence 635/667 (AID 1067); settings: higher = more signal;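 note: measures binding of biotinylated aFGF2 protein to printed compounds on slides; z-score merges feature fluorescence and signal-to-noise across triplicate slides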
[4] = binders of probe aFGF10 on microarray, primary screen, stem cell growth factor project, biochemical, small-molecule microarray, fluorescence 635/667 (AID 1071); settings: higher = more signal;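 note: score merges 667 nm spot intensity and signal to noise from triplicate slides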
[5] = molecular target: Neurogenic locus notch homolog protein 2 (Homo sapiens) (UniProt Q04721); experiment: Notch2 binders on small-molecule microarrays, primary screen, biochemical, small-molecule microarray, 635 nm fluorescence, stem cell growth factors (AID 1073); settings: Notch2 binding, higher = more signal
[6] = molecular target: Pro-neuregulin-1, membrane-bound isoform (Homo sapiens) (UniProt Q02297); experiment: NRG1 binders on small-molecule microarrays, primary screen, psychiatric disease protein project, biochemical, small-molecule microarray, fluorescence 635/667 (AID 1075); settings: NRG1 binding, 635 nm fluorescence, higher = more signal;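 note: score combines 667 nm spot fluorescence with signal to noise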
[7] = system: Neuregulin-1 EGF-like domain; experiment: binders of neuregulin-1 EGF-like domain, primary screen, biochemical, small-molecule microarray, 635 nm fluorescence (AID 1081); settings: small-molecule microarray binding, higher = more signal;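 note: binding of the protein to compounds printed on small-molecule microarray slides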
[8] = FRG1 promoter luciferase signal modulators, primary screen, FRG1 inhibition for FSHD, cell-based, C2C12 myotubes, firefly/Renilla luciferase, luminescence (AID 1084); settings: higher = more signal, called active from +8 up or from −8 down
[9] = binders of probe aFST on microarray, primary screen, stem cell growth factor project, biochemical, small-molecule microarray, fluorescence 635/667 (AID 1086); settings: higher = more signal;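 note: score merges 667 nm fluorescence with signal-to-noise of each printed compound spot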
[10] = binders of probe aHhip on microarray, primary screen, stem cell growth factor project, biochemical, small-molecule microarray, fluorescence 635/667 (AID 1087); settings: higher = more signal;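 note: score merges spot fluorescence at 667nm with spot signal to noise ratio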
[11] = system: PRMT1 (protein arginine N-methyltransferase 1); experiment: PRMT1 binders on small-molecule microarrays, primary screen, biochemical, small-molecule microarray, 635 nm fluorescence (AID 1088); settings: small-molecule microarray binding, higher = more signal;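 note: binding of Prmt1 protein to compounds spotted on small-molecule microarray slides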
[12] = yeast growth modulation, basal conditions, primary screen, YJM789 clinical isolate, OD600, 24 h (AID 1089);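 note: growth of clinical yeast isolate S. cerevisiae YJM 789 seeded 1000 cells per well; test concentration not given here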; settings: S. cerevisiae YJM789 growth, higher = more signal, called active from +8 up or from −8 down
[13] = fission yeast growth modulation, primary screen, strain 972, OD600, 24 h, no modulator (AID 1090);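 note: basal condition with compound alone and no growth modifier present; test concentration not given here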; settings: S. pombe 972 growth, higher = more signal, called active from +8 up or from −8 down
[14] = S. cerevisiae growth modulation with rapamycin, primary screen, strain BY4716, OD600, 96 h (AID 1091); settings: higher = more signal, called active from +8 up or from −8 down; note: test concentration not given here
[15] = molecular target: Torsin-1A-interacting protein 2 (Homo sapiens) (UniProt Q8NFQ8); experiment: LULL1 binders on small-molecule microarray, primary screen, cell lysate, human LULL1 lysate, 635/667 nm fluorescence (AID 1092); settings: hLULL1 lysate binding, 635 nm fluorescence, higher = more signal;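 note: probe is lysate of COS7 cells overexpressing human LULL1; score merges per-feature 667 nm fluorescence with signal-to-noise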
[16] = E. coli growth modulation, two-sided OD650, primary screen, E. coli filamentation project, strain DRC41, 24 h (AID 1093); settings: OD650, 24 h, higher = more signal, called active from +8 up or from −8 down;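 note: MC1000 strain lacking acrAB efflux and sulA so SOS filamentation is blocked; test concentration not given here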
[17] = small-molecule microarray binders of probe aLefty2, primary screen, biochemical, biotinylated probe, 635/667 nm fluorescence (AID 1094); settings: higher = more signal;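 note: score merges spot fluorescence near 667 nm with spot signal-to-noise ratio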
[18] = system: Noggin (protein binding on small-molecule microarray); experiment: Noggin binders on small-molecule microarray, primary screen, biochemical, 635/667 nm fluorescence (AID 1095); settings: 635 nm fluorescence, higher = more signal;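 note: score merges 667 nm feature fluorescence with signal to noise over triplicate slides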
[19] = molecular target: Neurogenic locus notch homolog protein 3 (Homo sapiens) (UniProt Q9UM47); experiment: NOTCH3 binders on small-molecule microarray, primary screen, biochemical, 635/667 nm fluorescence (AID 1096); settings: NOTCH3 binding, 635 nm fluorescence, higher = more signal
[20] = small-molecule microarray binders of probe aEGFR, primary screen, biochemical, biotinylated probe, 635/667 nm fluorescence (AID 1097); settings: higher = more signal;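 note: probe is a biotinylated anti-EGFR antibody binding compounds printed on slides; score combines fluorescence near 667 nm and signal to noise of each spot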

Sequence of Pro-neuregulin-1, membrane-bound isoform (Homo sapiens) (Q02297 whole entry, looked up, the tested form may be a part, canonical isoform): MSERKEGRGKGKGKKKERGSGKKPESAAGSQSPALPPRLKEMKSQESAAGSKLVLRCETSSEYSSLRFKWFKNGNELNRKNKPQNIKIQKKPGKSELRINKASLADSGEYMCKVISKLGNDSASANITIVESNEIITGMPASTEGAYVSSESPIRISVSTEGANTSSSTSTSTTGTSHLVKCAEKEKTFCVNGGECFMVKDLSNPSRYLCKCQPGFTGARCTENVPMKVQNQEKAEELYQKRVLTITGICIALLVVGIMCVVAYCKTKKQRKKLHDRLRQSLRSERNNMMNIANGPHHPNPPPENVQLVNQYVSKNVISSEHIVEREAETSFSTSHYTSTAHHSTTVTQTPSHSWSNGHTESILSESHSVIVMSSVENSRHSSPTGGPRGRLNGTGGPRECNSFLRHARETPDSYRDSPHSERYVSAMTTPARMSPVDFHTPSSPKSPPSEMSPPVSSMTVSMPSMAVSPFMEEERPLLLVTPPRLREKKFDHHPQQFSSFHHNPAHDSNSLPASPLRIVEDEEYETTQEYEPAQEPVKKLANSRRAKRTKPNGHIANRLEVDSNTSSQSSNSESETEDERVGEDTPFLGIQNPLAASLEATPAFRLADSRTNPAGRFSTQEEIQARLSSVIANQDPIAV
Sequence of Neurogenic locus notch homolog protein 3 (Homo sapiens) (Q9UM47 whole entry, looked up): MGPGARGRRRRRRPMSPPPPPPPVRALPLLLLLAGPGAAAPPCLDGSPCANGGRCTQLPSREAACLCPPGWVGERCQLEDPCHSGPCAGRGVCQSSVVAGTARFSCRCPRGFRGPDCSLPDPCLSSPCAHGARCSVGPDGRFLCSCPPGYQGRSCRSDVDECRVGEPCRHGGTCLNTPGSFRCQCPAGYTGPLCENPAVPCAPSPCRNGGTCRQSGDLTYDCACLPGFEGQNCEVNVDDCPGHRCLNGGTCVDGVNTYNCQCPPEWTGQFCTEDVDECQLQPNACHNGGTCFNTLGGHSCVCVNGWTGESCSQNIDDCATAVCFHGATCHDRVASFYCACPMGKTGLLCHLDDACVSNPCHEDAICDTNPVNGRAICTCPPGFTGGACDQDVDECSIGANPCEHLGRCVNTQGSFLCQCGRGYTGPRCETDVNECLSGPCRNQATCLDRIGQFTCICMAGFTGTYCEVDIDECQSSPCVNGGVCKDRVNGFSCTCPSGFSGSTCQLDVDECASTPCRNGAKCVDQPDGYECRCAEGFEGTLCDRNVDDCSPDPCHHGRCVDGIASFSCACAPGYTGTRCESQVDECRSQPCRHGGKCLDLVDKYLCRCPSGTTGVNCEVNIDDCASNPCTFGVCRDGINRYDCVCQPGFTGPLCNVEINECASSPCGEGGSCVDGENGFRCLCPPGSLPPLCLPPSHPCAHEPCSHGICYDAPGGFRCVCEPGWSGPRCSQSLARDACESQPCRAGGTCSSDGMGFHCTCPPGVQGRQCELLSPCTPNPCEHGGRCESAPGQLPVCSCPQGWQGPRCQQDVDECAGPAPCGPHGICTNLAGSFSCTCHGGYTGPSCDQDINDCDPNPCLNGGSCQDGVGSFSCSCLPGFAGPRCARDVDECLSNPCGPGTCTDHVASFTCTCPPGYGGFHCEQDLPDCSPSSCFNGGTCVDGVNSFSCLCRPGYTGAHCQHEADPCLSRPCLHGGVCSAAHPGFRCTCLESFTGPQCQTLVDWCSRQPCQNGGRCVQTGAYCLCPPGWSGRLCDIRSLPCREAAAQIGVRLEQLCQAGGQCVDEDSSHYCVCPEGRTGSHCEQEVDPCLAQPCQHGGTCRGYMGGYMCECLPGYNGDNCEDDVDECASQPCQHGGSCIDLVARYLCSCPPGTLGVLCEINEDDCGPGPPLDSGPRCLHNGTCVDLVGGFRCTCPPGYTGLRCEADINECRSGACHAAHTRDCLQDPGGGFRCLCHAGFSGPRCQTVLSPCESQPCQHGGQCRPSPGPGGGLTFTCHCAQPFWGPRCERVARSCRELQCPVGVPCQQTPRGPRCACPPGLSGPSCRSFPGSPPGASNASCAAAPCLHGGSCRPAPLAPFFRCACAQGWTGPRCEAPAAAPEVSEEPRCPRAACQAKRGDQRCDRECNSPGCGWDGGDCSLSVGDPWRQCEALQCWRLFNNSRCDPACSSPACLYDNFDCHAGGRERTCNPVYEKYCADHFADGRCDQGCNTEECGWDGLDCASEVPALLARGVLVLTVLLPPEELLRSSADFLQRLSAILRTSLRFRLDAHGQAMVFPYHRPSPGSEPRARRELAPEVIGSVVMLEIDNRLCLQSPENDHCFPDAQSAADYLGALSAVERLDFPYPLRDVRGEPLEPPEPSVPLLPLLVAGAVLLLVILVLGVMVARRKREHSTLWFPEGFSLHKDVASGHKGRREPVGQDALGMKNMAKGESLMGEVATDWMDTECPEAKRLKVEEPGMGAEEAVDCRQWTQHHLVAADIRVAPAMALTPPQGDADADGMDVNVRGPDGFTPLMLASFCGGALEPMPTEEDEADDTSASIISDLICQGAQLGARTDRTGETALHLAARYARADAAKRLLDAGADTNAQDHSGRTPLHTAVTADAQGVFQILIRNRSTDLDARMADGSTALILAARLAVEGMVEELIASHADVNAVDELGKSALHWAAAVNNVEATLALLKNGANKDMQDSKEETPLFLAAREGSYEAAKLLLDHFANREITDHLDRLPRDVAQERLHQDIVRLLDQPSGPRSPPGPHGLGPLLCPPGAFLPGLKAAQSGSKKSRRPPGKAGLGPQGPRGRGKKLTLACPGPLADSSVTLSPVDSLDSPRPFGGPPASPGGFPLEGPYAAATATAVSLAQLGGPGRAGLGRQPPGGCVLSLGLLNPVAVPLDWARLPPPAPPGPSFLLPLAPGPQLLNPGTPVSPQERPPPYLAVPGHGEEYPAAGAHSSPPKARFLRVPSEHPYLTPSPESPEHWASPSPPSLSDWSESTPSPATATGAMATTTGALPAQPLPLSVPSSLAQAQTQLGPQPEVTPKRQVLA
Sequence of Torsin-1A-interacting protein 2 (Homo sapiens) (Q8NFQ8 whole entry, looked up): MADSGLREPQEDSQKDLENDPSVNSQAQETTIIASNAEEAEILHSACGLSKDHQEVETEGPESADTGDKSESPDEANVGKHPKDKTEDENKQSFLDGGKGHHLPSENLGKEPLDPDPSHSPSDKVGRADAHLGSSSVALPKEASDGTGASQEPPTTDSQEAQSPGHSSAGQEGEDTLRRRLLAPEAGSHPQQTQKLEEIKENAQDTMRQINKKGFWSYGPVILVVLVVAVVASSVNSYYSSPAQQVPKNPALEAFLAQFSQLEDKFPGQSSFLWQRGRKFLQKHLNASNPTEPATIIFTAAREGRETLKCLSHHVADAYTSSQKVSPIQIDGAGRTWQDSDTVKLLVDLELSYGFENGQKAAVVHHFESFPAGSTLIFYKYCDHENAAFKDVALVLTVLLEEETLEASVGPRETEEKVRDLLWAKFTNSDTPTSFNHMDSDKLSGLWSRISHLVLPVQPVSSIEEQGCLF

## O=C(CS)NCCCCCCNC(=O)[C@@H]1C[C@@H]2C(=O)N3CCC[C@H]3C(=O)N2[C@@H]1c1cccc(OCCO)c1
[1]
  composite z-score: 0.145
[2]
  composite z-score: 0.804
[3]
  composite z-score: 0.109
[4]
  composite z-score: 0.256
[5]
  composite z-score: 0.407
[6]
  composite z-score: 1.28
[7]
  composite z-score: 0.911
[8]
  z-score: 1.05 (inactive)
[9]
  composite z-score: -0.022
[10]
  composite z-score: -0.0645
[11]
  composite z-score: 1.35
[12]
  z-score: -1.69 (inactive)
[13]
  z-score: 0.335 (inactive)
[14]
  z-score: -0.365 (inactive)
[15]
  composite z-score: 2.35
[16]
  z-score: 1.2 (inactive)
[17]
  composite z-score: 0.177
[18]
  composite z-score: 0.488
[19]
  composite z-score: 1
[20]
  composite z-score: 0.0195

## C=C(/C=C/CNS(=O)(=O)c1ccc(C)cc1)[C@H](O)[C@H]1CCCN1S(=O)(=O)c1ccccc1[N+](=O)[O-]
[1]
  composite z-score: -0.402
[2]
  composite z-score: 0.578
[3]
  composite z-score: -0.0817
[4]
  composite z-score: 0.395
[5]
  composite z-score: 0.324
[6]
  composite z-score: 0.211
[7]
  composite z-score: 0.0706
[8]
  z-score: -4.12 (inactive)
[9]
  composite z-score: 0.279
[10]
  composite z-score: 0.0373
[11]
  composite z-score: 0.13
[12]
  z-score: 1.27 (inactive)
[13]
  z-score: 0.24 (inactive)
[14]
  z-score: 1.72 (inactive)
[15]
  composite z-score: -0.271
[16]
  z-score: 0.913 (inactive)
[17]
  composite z-score: -0.0948
[18]
  composite z-score: 1.3
[19]
  composite z-score: 0.291
[20]
  composite z-score: 0.0408

## CO[C@H]1O[C@H](CO)[C@@H](OC(=O)Nc2ccc(Oc3ccccc3)cc2)[C@H](OC(=O)Nc2ccccc2-c2ccccc2)[C@@H]1OC(=O)Nc1ccccc1-c1ccccc1
[1]
  composite z-score: 0.531
[2]
  composite z-score: 1.21
[3]
  composite z-score: 0.0325
[4]
  composite z-score: 1.02
[5]
  composite z-score: 1.57
[6]
  composite z-score: 1.59
[7]
  composite z-score: 1.18
[8]
  z-score: 1.17 (inactive)
[9]
  composite z-score: 1.03
[10]
  composite z-score: -0.121
[11]
  composite z-score: 1.54
[12]
  z-score: 1.96 (inactive)
[13]
  z-score: 0.592 (inactive)
[14]
  z-score: 0.974 (inactive)
[15]
  composite z-score: 2.72
[16]
  z-score: 1.39 (inactive)
[17]
  composite z-score: 0.143
[18]
  composite z-score: 0.156
[19]
  composite z-score: 1.12
[20]
  composite z-score: 0.425

## CC(C)(C)OC(=O)CC[C@@]1(C(=O)O)N=C(c2ccc(OCCCO)cc2)O[C@@H]1c1ccccc1
[1]
  composite z-score: 0.308
[2]
  composite z-score: -0.648
[3]
  composite z-score: -0.0459
[4]
  composite z-score: 0.13
[5]
  composite z-score: 0.347
[6]
  composite z-score: 1.96
[7]
  composite z-score: 1.53
[8]
  z-score: 0.853 (inactive)
[9]
  composite z-score: 0.398
[10]
  composite z-score: 0.24
[11]
  composite z-score: 0.618
[12]
  z-score: 0.586 (inactive)
[13]
  z-score: 1.24 (inactive)
[14]
  z-score: 0.519 (inactive)
[15]
  composite z-score: 3.55
[16]
  z-score: 0.0219 (inactive)
[17]
  composite z-score: 0.021
[18]
  composite z-score: -0.423
[19]
  composite z-score: 0.183
[20]
  composite z-score: -0.0884

## Cc1c(NC(=O)/C(C#N)=C/C=C/c2ccccc2[N+](=O)[O-])c(=O)n(-c2ccccc2)n1C
[1]
  composite z-score: -0.0331
[2]
  composite z-score: 0.563
[3]
  composite z-score: 0.0415
[4]
  composite z-score: 0.0448
[5]
  composite z-score: 1.03
[6]
  composite z-score: 1.1
[7]
  composite z-score: 1.13
[8]
  z-score: -0.844 (inactive)
[9]
  composite z-score: 0.334
[10]
  composite z-score: 0.0352
[11]
  composite z-score: 0.454
[12]
  z-score: 0.218 (inactive)
[13]
  z-score: -0.322 (inactive)
[14]
  z-score: 0.477 (inactive)
[15]
  composite z-score: 1.85
[16]
  z-score: 1.02 (inactive)
[17]
  composite z-score: -0.0124
[18]
  composite z-score: 0.148
[19]
  composite z-score: 0.945
[20]
  composite z-score: -0.0043

## C=CCNC(=O)[C@H]1[C@@H]2C(=O)O[C@@H](c3ccccc3)[C@@H](c3ccccc3)N2[C@@H](c2ccccc2OCCO)[C@]12C(=O)N(C(=O)OCCOC)c1ccc(C#CC3=CCCCC3)cc12
[1]
  composite z-score: 1.13
[2]
  composite z-score: 0.698
[3]
  composite z-score: 0.032
[4]
  composite z-score: 0.44
[5]
  composite z-score: 1.5
[6]
  composite z-score: 0.791
[7]
  composite z-score: 1.33
[8]
  z-score: -1.89 (inactive)
[9]
  composite z-score: 0.877
[10]
  composite z-score: -0.0022
[11]
  composite z-score: 1.55
[12]
  z-score: 1.85 (inactive)
[13]
  z-score: -1.02 (inactive)
[14]
  z-score: 4.29 (inactive)
[15]
  composite z-score: 2.38
[16]
  z-score: 1.23 (inactive)
[17]
  composite z-score: 0.304
[18]
  composite z-score: 0.843
[19]
  composite z-score: 1.05
[20]
  composite z-score: 0.34

## CCCN1C(=O)[C@]2(Cc3ccccc3)N=C(c3ccc(OCCCO)cc3)O[C@@H]2c2ccccc21
[1]
  composite z-score: 0.224
[2]
  composite z-score: 1.12
[3]
  composite z-score: -0.0226
[4]
  composite z-score: 0.347
[5]
  composite z-score: 0.415
[6]
  composite z-score: 0.305
[7]
  composite z-score: 1.3
[8]
  z-score: -0.355 (inactive)
[9]
  composite z-score: 0.195
[10]
  composite z-score: -0.198
[11]
  composite z-score: 1.54
[12]
  z-score: -0.128 (inactive)
[13]
  z-score: -1.88 (inactive)
[14]
  z-score: 0.585 (inactive)
[15]
  composite z-score: 3.26
[16]
  z-score: 1.05 (inactive)
[17]
  composite z-score: -0.0159
[18]
  composite z-score: 1.74
[19]
  composite z-score: 1.13
[20]
  composite z-score: -0.0605

## COCCCNC(=O)[C@]1(Cc2ccccc2CN=[N+]=[N-])N=C(c2ccc(OCCCO)cc2)O[C@@H]1c1ccccc1
[1]
  composite z-score: -0.254
[2]
  composite z-score: 1.19
[3]
  composite z-score: 0.0788
[4]
  composite z-score: 0.627
[5]
  composite z-score: 1.09
[6]
  composite z-score: 0.969
[7]
  composite z-score: 1.12
[8]
  z-score: -3.73 (inactive)
[9]
  composite z-score: 1.03
[10]
  composite z-score: -0.0645
[11]
  composite z-score: 0.972
[12]
  z-score: -0.212 (inactive)
[13]
  z-score: -0.0448 (inactive)
[14]
  z-score: 30.9 (active)
[15]
  composite z-score: 2.67
[16]
  z-score: 1.01 (inactive)
[17]
  composite z-score: -0.0819
[18]
  composite z-score: 0.348
[19]
  composite z-score: 0.599
[20]
  composite z-score: 0.0316

## O=C1NC(=O)C2C1C=CC(C(O)c1c(F)cccc1Cl)N2Nc1ccccn1 (stereo not given)
[1]
  composite z-score: 0.154
[2]
  composite z-score: 0.238
[3]
  composite z-score: 0.0182
[4]
  composite z-score: 0.474
[5]
  composite z-score: 0.55
[6]
  composite z-score: 1.53
[7]
  composite z-score: 0.633
[8]
  z-score: 0.569 (inactive)
[9]
  composite z-score: -0.014
[10]
  composite z-score: 0.0576
[11]
  composite z-score: 0.409
[12]
  z-score: 0.107 (inactive)
[13]
  z-score: 0.983 (inactive)
[14]
  z-score: 0.0515 (inactive)
[15]
  composite z-score: -0.191
[16]
  z-score: -0.764 (inactive)
[17]
  composite z-score: 0.21
[18]
  composite z-score: 0.148
[19]
  composite z-score: 0.01
[20]
  composite z-score: 0.213

## CN(C)CCCNC(=O)[C@@H]1c2ccccc2C(=O)N(CC23CC4CC(CC(C4)C2)C3)[C@H]1c1ccc(CO)cc1
[1]
  composite z-score: -0.782
[2]
  composite z-score: 1.13
[3]
  composite z-score: 0.0878
[4]
  composite z-score: 0.837
[5]
  composite z-score: 1.28
[6]
  composite z-score: 1.15
[7]
  composite z-score: 1.39
[8]
  z-score: -1.92 (inactive)
[9]
  composite z-score: 0.445
[10]
  composite z-score: -0.128
[11]
  composite z-score: 1.53
[12]
  z-score: -0.0129 (inactive)
[13]
  z-score: -7.98 (inactive)
[14]
  z-score: -2.06 (inactive)
[15]
  composite z-score: 3.24
[16]
  z-score: 0.583 (inactive)
[17]
  composite z-score: -0.227
[18]
  composite z-score: 0.954
[19]
  composite z-score: 1.05
[20]
  composite z-score: -0.0801
